Each structure is given as a SMILES string. “And” between values parts separate entries of the source, which are not always exact repeats. Identical values can stand only once. About 83,000 compounds went through this panel and 20% of them were active in at least one assay; those are over-represented in the sample as a whole.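 96-well plates, one dose, 48 hours. Percent growth reported; active if below 10.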 The source made the active and inactive calls.

The subject of this test is HL-60(TB) leukemia. The experiment in a line: NCI-60 one-dose screen, 48 h (100 = growth as untreated, 0 = no growth, -100 = all killed). The settings on record: 10 µM unless noted.
Turning to `N=C(N)N=Nc1ccc(O)cc1`, the growth is 69% [100 µM] (inactive).
The figure for `O=C(Nc1cccc(-n2cc(-c3ccncc3)c(-c3ccc(O)c(Cl)c3)n2)c1)Nc1ccc(Cl)c(Cl)c1` is -13.2% (active); for `COc1cccc2cc(-c3cc4ccccc4[nH]3)/c(=N/C(=S)Nc3ccccc3)oc12` it is 101% (inactive).
The figure for `CCCCCCN1C(=O)CN=C1Nc1ccc2cc3ccc(NC4=NCC(=O)N4CCCCCC)cc3nc2c1` is 50.1% (inactive); for `O=C(O)CNC1=C(Cl)C(=O)c2ccccc2C1=O` it is 122% (inactive); for `Cc1ccc(S(=O)(=O)Oc2ccc(Br)cc2Br)cc1` it is 41.5% (inactive).
The figure for `CCOC(=O)c1cn2c3c(cc(F)cc3c1=O)C(CC)c1ccccc1C2` (stereo not given) is 94.9% (inactive); for `O=C(Nc1ccc(Cl)c(Cl)c1)Nc1ccccc1O` it is 61.6% (inactive).
Consider `CCNCCNc1cc(-c2ccc(Cl)cc2)c(C#N)c2nc3ccccc3n12`, for which the growth was -60.4% (active).
Turning to `Nc1ncnc2nc(Br)[nH]c12`, the growth is 90.3% (inactive).
The result for `O=[N+]([O-])c1ccc2[nH]cc(-c3c4ccsc4cc4[nH]c5ccc([N+](=O)[O-])cc5c34)c2c1` reads 8.08% (active); that for `NC(=S)N/N=C(\c1ccc(Br)cc1)C1CC1`, 65.6% (inactive) and 64.8% (inactive); that for `OCc1ncc(-c2ccccc2)s1`, 91.1% (inactive).
The figure for `COc1cc(-c2nc(SC(C)C)nc(Nc3cccc(C)c3)c2C#N)cc(OC)c1OC` is 98.3% (inactive); for `CC(C)Sc1ncnc2nc[nH]c12` it is 95% (inactive).
The result for `Cc1ccc(N2CCN(C(=S)c3cccs3)CC2)cc1` reads 93.3% (inactive); that for `COc1cccc(NC(=O)Cn2cc(CN3CCN(c4ccnc5cc(Cl)ccc45)CC3)nn2)c1`, 124% (inactive); that for `O=C(Nc1ccc(I)cc1F)c1cc(Cl)ccc1O`, -44.3% (active).
In the case of `Nc1n[nH]c2ccc([C@H]3[C@@H]4C5CCC(C5)[C@@H]4c4c(ccc5[nH]ncc45)N3S(=O)(=O)C3CC3)cc12` (stereo not given in full), the growth was -19.6% (active).
For the compound `COc1ccc(-c2cc(/C=C3\C(=O)Nc4cc(Cl)ccc43)[nH]n2)cc1OC`, the growth is 53% (inactive).
The figure for `Cn1cccc1/C=C1/SC(=S)N(CCc2ccc(O)cc2)C1=O` is 1.22% (active); for `Cc1cc(C)c(CC(=O)O)c(C)c1` it is 97.3% (inactive).
Consider `O=C(c1c(F)ccc(NS(=O)(=O)N2CC[C@@H](F)C2)c1F)c1c[nH]c2ncc(-c3cnc(C4CC4)nc3)cc12`, for which the growth was 35.6% (inactive).
The result for `OCc1cccnc1` reads 117% (inactive).
As for `O=C(CCl)Nc1ccccc1SCc1cc(Cl)cc2c1OCOC2`, the growth is 49.4% (inactive).
The figure for `NS(=O)(=O)c1ccc(CCN2C(=O)/C(=C\c3ccccc3)C=C2c2ccc(Cl)cc2)cc1` is 104% (inactive); for `C=CCNc1nnc(C)s1` it is 139% (inactive).
Regarding `COc1cccc(NC(=O)c2cccc(-c3cc(=O)c4c(OC)c(OC)c(OC)cc4o3)c2)c1`, the growth is 68.7% (inactive).
As for `N#CSCC1CC(O)(c2ccccc2)C(c2ccccc2)C(c2ccc(F)cc2)O1` (stereo not given), the growth was -24.7% (active).
The figure for `CCCOC(=O)C1c2cc3c(cc2CC(C)C1C(=O)OCCC)OCO3` (stereo not given) is 111% (inactive).
The result for `COC1=C(Br)C(=O)C(OC)=C(Br)C1=O` reads 8.67% (active).
The figure for `CC/C(=C(/c1ccc(OCCN(C)C)cc1)c1ccc(OC(=O)CCCCCCCCC(=O)c2c(C)[nH]c(/C=C3\N=C(c4ccc[nH]4)C=C3OC)c2C)cc1)c1ccccc1` is 76.7% (inactive).
Regarding `CC(=O)Nc1c(I)c(NC(C)=O)c(I)c(C(=O)O)c1I`, the growth was 92.4% (inactive) and 95.8% (inactive).
Regarding `CN1CCN(Cc2ccc(NC(=O)c3[nH]ncc3Nc3ncnc4[nH]ccc34)cc2)CC1`, the growth is -31.4% (active).
In the case of `COc1ccc(-n2c(C)nc3c(c(C)nn3-c3ccccc3)c2=O)cc1`, the growth is -18.3% (active).
For the compound `Cc1cc(N2CCC(N3CCCC3)CC2)nc(/N=C(\N)Nc2ccc(Cl)c(Cl)c2)n1`, the growth was 90.4% (inactive).
The figure for `O=C(Nc1ccccc1S)c1ccccc1` is 105% (inactive); for `C=C(C)[C@@H]1CC[C@]2(C(N)=O)CC[C@]3(C)[C@H](CC[C@@H]4[C@@]5(C)CCCNC(C)(C)[C@@H]5CC[C@]43C)[C@@H]12` it is 61.1% (inactive); for `Cc1ccc(C(=O)/C(=C/c2ccc([N+](=O)[O-])cc2)S(=O)Cc2ccccc2)cc1` (stereo not given) it is 36.8% (inactive).
As to `O=c1c2ccccc2oc2ccc(OCCCCCN3CCCCCC3)cc12`, the growth is 38% (inactive).

The values above are taken from PubChem BioAssay (NCI).
